Results as given in the supplement of paper PMC3334620.
Whole data set: some 33,000 sequences, median “E-score (-0.5 to 0.5)” near -0.043, cut for the highest 2% near 0.37. Shown is part of a subset that was picked to be rich in the highest values.

Each sequence was assayed against T1, Upc2 (UniProt Q12151) (assay: PBM E-score (8-mer binding enrichment) (E-score (-0.5 to 0.5)); higher = stronger / more preferred TF binding). Conditions: protein concentration: 200 nM; construct: GST-full length.
T1 sequence: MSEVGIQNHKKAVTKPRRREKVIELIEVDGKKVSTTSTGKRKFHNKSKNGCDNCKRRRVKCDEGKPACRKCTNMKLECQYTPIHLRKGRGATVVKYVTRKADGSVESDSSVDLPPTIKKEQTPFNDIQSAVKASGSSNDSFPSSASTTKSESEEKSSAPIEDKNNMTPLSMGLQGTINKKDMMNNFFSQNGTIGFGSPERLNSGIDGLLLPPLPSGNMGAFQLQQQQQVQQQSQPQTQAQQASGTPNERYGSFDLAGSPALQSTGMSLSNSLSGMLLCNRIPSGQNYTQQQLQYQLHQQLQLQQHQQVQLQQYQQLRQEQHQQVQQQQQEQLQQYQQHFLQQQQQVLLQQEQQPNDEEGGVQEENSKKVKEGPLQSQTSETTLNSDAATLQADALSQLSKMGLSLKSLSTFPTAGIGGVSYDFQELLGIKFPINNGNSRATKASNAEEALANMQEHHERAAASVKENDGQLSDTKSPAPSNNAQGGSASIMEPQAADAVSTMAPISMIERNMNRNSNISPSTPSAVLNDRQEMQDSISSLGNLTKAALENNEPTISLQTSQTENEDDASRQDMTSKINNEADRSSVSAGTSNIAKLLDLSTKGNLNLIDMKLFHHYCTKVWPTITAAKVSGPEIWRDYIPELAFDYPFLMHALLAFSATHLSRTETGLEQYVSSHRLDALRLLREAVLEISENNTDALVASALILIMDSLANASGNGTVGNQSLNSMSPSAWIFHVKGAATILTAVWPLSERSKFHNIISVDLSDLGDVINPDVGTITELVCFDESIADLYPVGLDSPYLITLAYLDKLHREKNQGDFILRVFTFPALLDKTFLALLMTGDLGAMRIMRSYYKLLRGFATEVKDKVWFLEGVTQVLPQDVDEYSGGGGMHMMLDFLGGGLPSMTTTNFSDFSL
Protocol: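 Universal 'all 10-mer' protein binding microarrays (Agilent AMADID 015681) probed with GST-tagged S. cerevisiae TFs (full-length or DBD) made by in vitro transcription/translation (PURExpress), about 100-200 nM. Bound TF was detected with fluorescent anti-GST. Each ungapped 8-mer (which stands for itself and its reverse complement) is scored by the PBM enrichment score (E-score), a modified Wilcoxon-Mann-Whitney statistic from -0.5 to +0.5, computed with the Universal PBM Analysis Suite. Scale: above 0.35 generally sequence-specific binding.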

| Sequence | PBM E-score |
| --- | --- |
| TACGATCA | 0.422 |
| CAATACGG | 0.196 |
| CGTTTGAG | 0.396 |
| GCAAGGAC | -0.135 |
| AATCACCG | 0.00219 |
| GAGTAACC | 0.101 |
| AAGCGATA | 0.205 |
| AACGAAAA | 0.368 |
| ACTTACTG | -0.00843 |
| CCCGTACG | 0.393 |
| CGCCTTAC | 0.155 |
| ACGCTTAA | 0.135 |
| AGTTAAAG | 0.0271 |
| AACACAGA | -0.00201 |
| ACGAGGAG | 0.306 |
| ATCGGTTA | 0.333 |
| CAAACCGG | -0.0596 |
| ATAGAACG | 0.253 |
| AACGTACC | 0.256 |
| GTTACGGA | 0.233 |
| AAAGAGTT | -0.235 |
| TCCGAGAA | 0.248 |
| CGCTGCAC | -0.0173 |
| ATAAGCGA | 0.347 |
| GATCTTAA | 0.159 |

| Sequence | PBM E-score |
| --- | --- |
| GACGACCA | 0.071 |
| AGTTCAGA | -0.0704 |
| CCGATACA | 0.159 |
| AAACGGCA | 0.37 |
| AAACCTGT | 0.225 |
| CATCGTCC | -0.0591 |
| CCAAGGAC | -0.247 |
| GAATACGA | 0.439 |
| CATTCACA | -0.114 |
| ACGAGACT | 0.337 |
| ACCGCTTC | -0.203 |
| ACACGATC | 0.123 |
| CCTGTACG | 0.436 |
| CGCATAGC | 0.265 |
| ATCGTAGA | 0.337 |
| ATAGTACC | -0.084 |
| GTACGGAA | 0.377 |
| AGTAAAAA | -0.0254 |
| CATATCAG | -0.165 |
| AGGTACGC | 0.163 |
| GAGTCGTA | 0.43 |
| AAGGAAAG | -0.171 |
| CCGTCGGA | 0.0146 |
| AGTGCAGC | -0.22 |
| CTCGTCGC | 0.0828 |

| Sequence | PBM E-score |
| --- | --- |
| CGGTACCA | -0.0953 |
| ATGTCTCA | -0.192 |
| CTTAACGA | 0.464 |
| ATAGCGAC | 0.17 |
| AGCCGTAG | -0.0316 |
| AGTTTAGA | -0.00847 |
| AGCGACGA | 0.185 |
| AAAGGATC | -0.127 |
| AGTCTATA | 0.0445 |
| AGGTTCGG | 0.022 |
| CCCCAACG | -0.107 |
| CCAAACGG | 0.365 |
| AATACGAA | 0.424 |
| GGTACTAC | 0.0298 |
| CGTTCGAA | 0.221 |
| GGCTCGAA | -0.0434 |
| ATCGACGA | -0.0697 |
| CGCCGTAA | 0.285 |
| CTTCGTGA | 0.112 |
| CGCATTTA | 0.0301 |
| TGAACTCA | -0.00504 |
| CCCGTAAC | 0.248 |
| ATGCCAAC | 0.0593 |
| AACGCTAG | -0.089 |
| AATTCGTA | 0.433 |

| Sequence | PBM E-score |
| --- | --- |
| CTCAACAC | -0.0233 |
| CGGATACG | 0.408 |
| CCTGTACA | -0.0382 |
| CCCGTAGC | 0.0891 |
| AAACGGGT | 0.344 |
| TACGAAGA | 0.448 |
| TAGTTGGA | -0.109 |
| CCTGCAAA | -0.0886 |
| CCGTGGCC | -0.206 |
| GTCGTAAC | 0.408 |
| ACGAGAAA | 0.349 |
| ACGGTACC | 0.0672 |
| GAAACGCA | -0.059 |
| CCCGTATC | 0.339 |
| AAAGCGAG | 0.217 |
| CCGTACGA | 0.443 |
| GTTAAAAA | 0.11 |
| CACGAATG | 0.0101 |
| GTTCGTGA | 0.0858 |
| CCAATCCG | -0.0814 |
| CGGTTTAG | 0.161 |
| CGTACACG | 0.423 |
| CAGTAGTC | 0.0468 |
| CAGGTACG | 0.396 |
| ATTTAACC | -0.0686 |

| Sequence | PBM E-score |
| --- | --- |
| GTCTCGTA | 0.456 |
| AAGCTTGG | 0.127 |
| GTCTCGAA | -0.0265 |
| AGGATGGG | 0.00396 |
| GTGCGTTA | 0.0729 |
| GTGAACTA | 0.142 |
| ATAAACGG | 0.434 |
| GGACGACC | -0.212 |
| TCCGAAGA | 0.0352 |
| TCGTTCAA | 0.459 |
| GCGGTATA | 0.151 |
| CCTAAACA | -0.063 |
| CGTACACA | 0.418 |
| GTCGCTTA | 0.396 |
| GACGTATC | 0.156 |
| AACGACCT | 0.386 |
| ACGACGCA | 0.389 |
| CGGGAACC | -0.12 |
| AGTACCGA | -0.0766 |
| ATGATCCG | -0.0506 |
| AATACGAC | 0.435 |
| CGTCATGC | -0.202 |
| AAGATGGG | -0.219 |
| AAACGGCT | 0.296 |
| ACGAGGAT | 0.355 |

| Sequence | PBM E-score |
| --- | --- |
| ACCCGTAC | 0.354 |
| GCAAAACA | -0.144 |
| AACGAATC | 0.39 |
| GTAGTAGA | -0.0548 |
| CGCTTACG | 0.372 |
| GCATCGTA | 0.429 |
| CTATAGCA | -0.0859 |
| CAAACGGA | 0.318 |
| CGGTAAAC | 0.206 |
| CGAGCATA | 0.175 |
| CGTATATC | 0.454 |
| GCCTCGAA | 0.00343 |
| ACCTATCA | -0.11 |
| CGTAAATC | 0.352 |
| ACTTCGTA | 0.429 |
| AACGTTCC | 0.152 |
| ACTTATCG | 0.00736 |
| ACCCTCTC | -0.197 |
| CAACTTCA | -0.0217 |
| ACTTCGTG | 0.0872 |
| GAGTACAA | -0.0557 |
| AGTACGAA | 0.384 |
| AGTTTCAT | 0.0688 |
| AACGATGA | 0.387 |
| ATCATACG | 0.383 |

| Sequence | PBM E-score |
| --- | --- |
| CGTATGAG | 0.415 |
| AAGGTACC | -0.0716 |
| ATCTAAGA | -0.179 |
| ATCTATAC | 0.287 |
| AGTACGAC | 0.409 |
| GACGTACA | 0.305 |
| AGTATGAA | 0.00208 |
| TATGCGCA | 0.0561 |
| GCCTCGTA | 0.473 |
| GGCGTAAC | 0.0403 |
| GCTAAACC | 0.03 |
| CGTAAATA | 0.34 |
| CAGAGATG | -0.222 |
| CAACGCTG | -0.0985 |
| AGTACGCC | -0.0728 |
| GTGTCCTA | -0.0178 |
| CCCGTAGA | -0.00639 |
| GATCACGA | -0.00109 |
| CCGAAAAA | 0.0605 |
| ATCGACAG | -0.0101 |
| ATTAAACG | 0.461 |
| GAACGAAC | 0.441 |
| CTACGGTA | 0.122 |
| ATACGAGG | 0.487 |
| ACGACGAG | 0.367 |
